Laboratory results published in PubChem BioAssay (NCI).
“And” between values parts separate entries of the source, which are not always exact repeats. Identical values can stand only once. About 79,000 compounds went through this panel and 15% of them were active in at least one assay; those are over-represented in the sample as a whole. The source made the active and inactive calls. Cut-off read from the data, not from the text of the source: active = growth inhibition above about 70%; inactive = the rest.

Tests used:
[1] = NCI Yeast Anticancer Drug Screen. Data for the rad50 strain (AID 155);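 note: 0% = growth of vehicle-only cultures of the same strain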; conditions: S. cerevisiae rad50 strain growth inhibition; at 50.0 µM; stronger effect = higher value
How it was run: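 Genetically altered yeast (DNA repair pathway); compound treatment; growth inhibition vs vehicle ctrl.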

[2] = NCI Yeast Anticancer Drug Screen. Data for the mec2-1 strain (AID 157); conditions: S. cerevisiae mec2-1 strain, at 50.0 µM, stronger effect = higher value
How it was run: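 Compounds were applied to mec2-1 yeast cells. Their growth was then compared with that of vehicle-treated cultures to give growth inhibition.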

[3] = NCI Yeast Anticancer Drug Screen. Data for the sgs1 mgt1 strain (AID 161);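 note: 0% = growth of cultures given vehicle only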; conditions: S. cerevisiae sgs1 mgt1 strain, at 50.0 µM, stronger effect = higher value
How it was run: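 This yeast growth screen uses a strain with defined DNA-repair lesions; compound-treated growth is compared with vehicle-treated growth.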

[4] = NCI Yeast Anticancer Drug Screen. Data for the cln2 rad14 strain (AID 165);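 note: 0% = growth equal to vehicle treated cultures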; conditions: S. cerevisiae cln2 rad14 strain, at 50.0 µM, stronger effect = higher value
How it was run: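 Strain: cln2 rad14 yeast, altered in cell cycle control and DNA damage repair. Read-out: growth inhibition vs vehicle.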

[5] = NCI Yeast Anticancer Drug Screen. Data for the bub3 strain (AID 167); conditions: S. cerevisiae bub3 mutant strain, at 50.0 µM, stronger effect = higher value
How it was run: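 Yeast carrying a defined mutation is treated with each compound, and growth is compared with that of vehicle-exposed cells to give inhibition.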

[6] = NCI Yeast Anticancer Drug Screen. Data for the mlh1 rad18 strain (AID 175); conditions: S. cerevisiae mlh1 rad18 strain growth inhibition; at 50.0 µM; stronger effect = higher value
How it was run: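 A repair-deficient yeast strain is exposed to test compound, and growth is scored relative to vehicle-treated controls.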

Measured: growth inhibition

CC(C)CC(N)C(=O)O (configuration not stated)
inactive: [1] -6% and -19.2% | [2] -4.8% and 9.15% | [3] -3.25% and -31.2% | [4] -11.1% and -34% | [5] 5.7% and -8.45% | [6] 6.15% and -40.9%

ClC1CC2OC(Cl)CC2O1 (configuration not stated)
inactive: [1] 5.2% | [2] 1.05% | [3] -19.1% | [4] -20.9% | [5] 0.4% | [6] 1.15%

CSCCC(N)P(C)(=O)O (configuration not stated)
inactive: [1] -16.4% | [2] -37.5% | [3] -15.7% | [4] 1.5% | [5] -46.1% | [6] -17.5%

Cc1csc(N/C(=N/[N+](=O)[O-])N(C)C)n1
inactive: [1] -35.5% | [2] 0.65% | [3] -9.15% | [4] -10.8% | [5] 2.1% | [6] -3.7%

CCOc1ccc(P2(=S)SP(=S)(c3ccc(OCC)cc3)S2)cc1 (configuration not stated)
inactive: [1] -11.3% | [2] -20.9% | [3] -13.2% | [4] 20% | [5] 17.1% | [6] -13.8%

Cc1sc2cccc[n+]2c1C
inactive: [1] 5.85% | [2] -12.9% | [3] -8.95% | [4] -8.95% | [5] -3.4% | [6] -14.4%

CC(=O)OC[C@]12C[C@H](OC(=O)CC(C)C)C(C)=C[C@H]1O[C@@H]1[C@H](O)[C@@H](O)[C@@]2(C)[C@@]12CO2
active: [1] 83.2% | [2] 83% | [3] 83.3% | [4] 87.7% | [5] 81.9% | [6] 84.8%

COc1ccc(CO)cc1
inactive: [1] -1.5% | [2] -10.1% | [3] 11.3% | [4] -12.8% | [5] -17.3% | [6] -13.7%

O=C(O)C(Cl)(Cl)Cl
inactive: [1] -0.6% | [2] -22.6% | [3] -15.8% | [4] 14.4% | [5] -17.4% | [6] 21.1%

O=C(O)CCC(=O)O.[Ni]
inactive: [1] -29.1% | [2] -17.1% | [3] -27% | [4] -36.5% | [5] -31.2% | [6] -18.3%

[N-]=[N+]=CC(=O)OCC(N)C(=O)O (configuration not stated)
inactive: [1] 4.5% | [2] -12.8% | [3] -5.35% | [4] 14.1% | [5] -6.7% | [6] -0.6%

CCOP(=O)(Oc1ccc([N+](=O)[O-])cc1)c1cccc(Br)c1 (configuration not stated)
inactive: [1] 41.5% | [2] 19.5% | [3] 54% | [4] 41.3% | [5] 38.5% | [6] 25%

C#CCC1(OC(N)=O)CCCCC1
inactive: [1] 19.2% | [2] 14.8% | [3] -1.35% | [4] -38.2% | [5] 3.65% | [6] -16.6%

COc1cc([N+](=O)[O-])ccc1[As](=O)(O)O
inactive: [1] 0% | [2] -4.1% | [3] 8.95% | [4] -63.5% | [5] 10.7% | [6] -1.05%

Oc1ccc(Cc2ccc(O)cc2)cc1
inactive: [1] -0.2% | [2] -3.4% | [3] -0.3% | [4] -16.3% | [5] -3.1% | [6] 5.85%

CCN(CC)CCN1CC2CCCCC2C1 (configuration not stated)
inactive: [1] 4.25% | [2] 0.35% | [3] 1% | [4] 5.45% | [5] 11.6% | [6] 3%

CN(N=O)C1=NC2(CCCCC2)P(=O)(NNc2ncccn2)O1 (configuration not stated)
inactive: [1] 0.9% | [2] -17.9% | [3] -15.2% | [4] 9.85% | [5] 11.2% | [6] 13.1%

NC(=O)Cc1ccc([As]=O)cc1 (configuration not stated)
inactive: [1] 19.6% | [2] 10.1% | [3] 9.05% | [4] 21% | [5] 6.85% | [6] 14.9%

CCOC(=O)C(C)Br (configuration not stated)
inactive: [1] 15% | [2] 5.3% | [3] 28.3% | [4] -24.7% | [5] 44.6% | [6] -8.2%

O=C(C(Cl)Cl)N1CCCCC1
inactive: [1] -5.2% | [2] -0.3% | [3] -5.5% | [4] 4.65% | [5] 0% | [6] 39.9%

c1ccc(-c2sc3cccc[n+]3c2-c2ccccc2)cc1
inactive: [1] -5.3% | [2] 0.6% | [3] -14.5% | [4] -10.4% | [5] 13.4% | [6] -3.35%

CC(=O)C1C=NCCN=CC(C(C)=O)C(C)=NCCCN=C1C.[Ni] (configuration not stated)
inactive: [1] 10.7% | [2] 4.3% | [3] 14.4% | [4] -2.2% | [5] 8.7% | [6] 18.5%

CCCC1NCCOC1(O)c1ccccc1 (configuration not stated)
inactive: [1] -11.2% | [2] -8.35% | [3] -1% | [4] -16.4% | [5] 3.35% | [6] -33.8%

O=C1NC(=S)NC(=O)C1=CC1CC1
inactive: [1] 22.6% | [2] 13.8% | [3] 17.4% | [4] 19.6% | [5] 9.2% | [6] 29.6%

C=CC(C)(C)C12CC3C(=O)N/C(=C\c4cnc[nH]4)C(=O)N3C1Nc1ccccc12 (configuration not stated)
inactive: [1] -33.4% | [2] -11% | [3] 8.15% | [4] 1.45% | [5] -6.3% | [6] -14.8%

COCC1OC(OC2C3=C(C(C)C)CCC3(C)/C=C3\C(CCC3(O)COC)C(C)C2O)C(O)C2OC3OC12OC3(C)C1CO1 (configuration not stated)
inactive: [1] 28.1% | [2] 7.75% | [3] 21% | [4] 35.2% | [5] 31.6% | [6] -78%

O=NN1CCCC1C(=O)O (configuration not stated)
inactive: [1] -10.8% and 0.75% | [2] -16.6% and -11.8% | [3] -14.2% and -12% | [4] 10.1% and 3.9% | [5] 3.45% and 1.65% | [6] -14% and -2.15%

CCOC(=O)CC1=N/C(=N/C(=N)N[N+](=O)[O-])SC1
inactive: [1] 7.45% | [2] -5.3% | [3] 10.4% | [4] 7.6% | [5] 15.3% | [6] 16%

CC(=O)C1C(c2ccccc2)C2(C)OC(=O)C(C#N)C12C (configuration not stated)
inactive: [1] -17.6% | [2] 18.9% | [3] 9% | [4] 32.3% | [5] 21.8% | [6] 33.2%

O=C(O)C(C(=O)O)P(=S)(S)c1ccccc1 (configuration not stated)
inactive: [1] -2.1% | [2] 8.6% | [3] -2.75% | [4] 1.15% | [5] 35.3% | [6] 14.5%

CC(=O)c1ccccc1O
inactive: [1] 10.8% and 2.05% | [2] 11.4% and -10.9% | [3] -53.4% and -0.4% | [4] -13.4% and 2.05% | [5] -16.9% and 3.7% | [6] -29.4% and -4.5%

OC1=C2CCCCCC2=[N+]2CCCCC2C1 (configuration not stated)
active: [6] 70.8%
inactive: [1] 19.1% | [2] 33.6% | [3] 52.5% | [4] -1.6% | [5] 32.2%

CCCC(C)COC(=O)Cc1ccccc1 (configuration not stated)
inactive: [1] 18.3% | [2] 18.2% | [3] 9.55% | [4] -27.9% | [5] 4.3% | [6] 15.2%

Cc1csc(CP(=O)(OC(C)C)OC(C)C)n1
inactive: [1] -22.6% | [2] -47% | [3] -21.6% | [4] -13.2% | [5] 3.35% | [6] -5.8%

CCOC(=O)C1C(=O)C(C(=O)OCC)C2c3ccccc3-c3ccccc3C1N2C (configuration not stated)
inactive: [1] 29.8% | [2] 7.25% | [3] 35.2% | [4] -7.35% | [5] 8.7% | [6] 15.7%

C/C=C1/CC(C)C(C)(O)C(=O)OCC2CCN3CCC(OC1=O)C23 (configuration not stated)
inactive: [1] 13.5% | [2] -1.75% | [3] 6.8% | [4] 8.05% | [5] 23.1% | [6] 18.4%

CCC[CH2][Sn]([CH2]CCC)([CH2]CCC)[CH2]CC[N+](C)(CCO)CCO.CS(=O)(=O)[O-]
active: [1] 99.4% | [2] 99.2% | [3] 99.7% | [4] 99.3% | [5] 99.5% | [6] 99.2%
